Experimental data from article PMC5540273 (PLoS ONE, 2017).
Read-outs that look alike come from different tables or passages of the source.

Key:
SRMS = settings: concentration: 1 μM, replicates: in singlicate; n = 1
SRPK1 = settings: concentration: 1 μM, replicates: in singlicate; n = 1
SRPK2 = settings: concentration: 1 μM, replicates: in singlicate; n = 1
SRPK3 = settings: concentration: 1 μM, replicates: in singlicate; n = 1
STK16 = settings: concentration: 1 μM, replicates: in singlicate; n = 1
STK33 = settings: concentration: 1 μM, replicates: in singlicate; n = 1
STK35 = settings: concentration: 1 μM, replicates: in singlicate; n = 1
STK36 = settings: concentration: 1 μM, replicates: in singlicate; n = 1
STK39 = settings: concentration: 1 μM, replicates: in singlicate; n = 1
SYK = settings: concentration: 1 μM, replicates: in singlicate; n = 1
SgK110 = settings: concentration: 1 μM, replicates: in singlicate; n = 1
TAK1 = test system: T1, TAK1; settings: concentration: 1 μM, replicates: in singlicate; n = 1
T1 construct: gene MAP3K7

TAOK1 = settings: concentration: 1 μM, replicates: in singlicate; n = 1
TAOK2 = settings: concentration: 1 μM, replicates: in singlicate; n = 1
TAOK3 = settings: concentration: 1 μM, replicates: in singlicate; n = 1
TBK1 = settings: concentration: 1 μM, replicates: in singlicate; n = 1
TEC = settings: concentration: 1 μM, replicates: in singlicate; n = 1
TESK1 = settings: concentration: 1 μM, replicates: in singlicate; n = 1
TGFBR1 = settings: n = 1
TGFBR2 = settings: concentration: 1 μM, replicates: in singlicate; n = 1
[1] = concentration: 1 μM, replicates: in singlicate
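Further: KINOMEscan kinase panel screen.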

O=C(Nc1n[nH]c2nc(-c3ccco3)c(Br)cc12)c1ccc(CN2CCCC2)cc1.O=C(O)[C@H](O)[C@@H](O)C(=O)O [SB-742352]
%Inh (SRMS): 0%
%Inh (SRPK1): 2%
%Inh (SRPK2): 0%
%Inh (SRPK3): 26%
%Inh (STK16): 0%
%Inh (STK33): 0%
%Inh (STK35): 26%
%Inh (STK36): 54%
%Inh (STK39): 0%
%Inh (SYK): 10%
%Inh (SgK110): 50%
%Inh (TAK1): 0%
%Inh (TAOK1): 0%
%Inh (TAOK2): 0%
%Inh (TAOK3): 0%
%Inh (TBK1): 13%
%Inh (TEC): 0%
%Inh (TESK1): 8%
%Inh (TGFBR1; [1]): 0%
%Inh (TGFBR2): 0%

O=c1cc(N2CCOCC2)nc2n(Cc3cccc(Cl)c3)ccn12 [GSK2296823]
%Inh (SRMS): 0%
%Inh (SRPK1): 16%
%Inh (SRPK2): 0%
%Inh (SRPK3): 51%
%Inh (STK16): 0%
%Inh (STK33): 0%
%Inh (STK35): 6%
%Inh (STK36): 0%
%Inh (STK39): 11%
%Inh (SYK): 5%
%Inh (SgK110): 0%
%Inh (TAK1): 0%
%Inh (TAOK1): 0%
%Inh (TAOK2): 0%
%Inh (TAOK3): 0%
%Inh (TBK1): 38%
%Inh (TEC): 1%
%Inh (TESK1): 0%
%Inh (TGFBR1; [1]): 0%
%Inh (TGFBR2): 0%

Cn1ccc2ncnc(Nc3ccc(Oc4cccc(Cl)c4)c(Cl)c3)c21
%Inh (SRMS): 0%
%Inh (SRPK1): 20%
%Inh (SRPK2): 0%
%Inh (SRPK3): 0%
%Inh (STK16): 0%
%Inh (STK33): 26%
%Inh (STK35): 0%
%Inh (STK36): 6%
%Inh (STK39): 0%
%Inh (SYK): 4%
%Inh (SgK110): 11%
%Inh (TAK1): 25%
%Inh (TAOK1): 0%
%Inh (TAOK2): 0%
%Inh (TAOK3): 0%
%Inh (TBK1): 28%
%Inh (TEC): 96.7%
%Inh (TESK1): 13%
%Inh (TGFBR1; [1]): 4%
%Inh (TGFBR2): 0%

Fc1cccc(COc2ccc(Nc3ncnc4sc(-c5ccc[nH]5)cc34)cc2Cl)c1 [GW707818]
%Inh (SRMS): 14%
%Inh (SRPK1): 19%
%Inh (SRPK2): 3%
%Inh (SRPK3): 0%
%Inh (STK16): 26%
%Inh (STK33): 8%
%Inh (STK35): 0%
%Inh (STK36): 0%
%Inh (STK39): 9%
%Inh (SYK): 13%
%Inh (SgK110): 0%
%Inh (TAK1): 0%
%Inh (TAOK1): 10%
%Inh (TAOK2): 8%
%Inh (TAOK3): 14%
%Inh (TBK1): 2%
%Inh (TEC): 0%
%Inh (TESK1): 5%
%Inh (TGFBR1; [1]): 37%
%Inh (TGFBR2): 3%

CSc1nn2c(=O)cc(N3CCOCC3)nc2n1Cc1cccc(Cl)c1Cl [GSK2347225]
%Inh (SRMS): 0%
%Inh (SRPK1): 13%
%Inh (SRPK2): 0%
%Inh (SRPK3): 0%
%Inh (STK16): 14%
%Inh (STK33): 3%
%Inh (STK35): 65%
%Inh (STK36): 28%
%Inh (STK39): 0%
%Inh (SYK): 30%
%Inh (SgK110): 0%
%Inh (TAK1): 0%
%Inh (TAOK1): 2%
%Inh (TAOK2): 0%
%Inh (TAOK3): 3%
%Inh (TBK1): 10%
%Inh (TEC): 18%
%Inh (TESK1): 7%
%Inh (TGFBR1; [1]): 0%
%Inh (TGFBR2): 0%

CS(=O)(=O)CCNCc1ccc(-c2ccc3ncnc(Nc4ccc(OCc5ccccc5)c(Cl)c4)c3c2)o1.Cl [GW574783]
%Inh (SRMS): 0%
%Inh (SRPK1): 0%
%Inh (SRPK2): 0%
%Inh (SRPK3): 19%
%Inh (STK16): 0%
%Inh (STK33): 8%
%Inh (STK35): 0%
%Inh (STK36): 0%
%Inh (STK39): 5%
%Inh (SYK): 0%
%Inh (SgK110): 0%
%Inh (TAK1): 0%
%Inh (TAOK1): 0%
%Inh (TAOK2): 0%
%Inh (TAOK3): 0%
%Inh (TBK1): 2%
%Inh (TEC): 7%
%Inh (TESK1): 4%
%Inh (TGFBR1; [1]): 11%
%Inh (TGFBR2): 9%

Nc1nc(-c2cccnc2)c(-c2ccnc3ccccc23)s1 [GW684083]
%Inh (SRMS): 0%
%Inh (SRPK1): 3%
%Inh (SRPK2): 4%
%Inh (SRPK3): 18%
%Inh (STK16): 17%
%Inh (STK33): 14%
%Inh (STK35): 0%
%Inh (STK36): 0%
%Inh (STK39): 0%
%Inh (SYK): 34%
%Inh (SgK110): 48%
%Inh (TAK1): 1%
%Inh (TAOK1): 0%
%Inh (TAOK2): 0%
%Inh (TAOK3): 0%
%Inh (TBK1): 2%
%Inh (TEC): 0%
%Inh (TESK1): 0%
%Inh (TGFBR1; [1]): 5%
%Inh (TGFBR2): 14%

Clc1ccc(-c2cc(-c3c[nH]nc3-c3ccccn3)ccn2)cc1 [GW681251]
%Inh (SRMS): 0%
%Inh (SRPK1): 0%
%Inh (SRPK2): 0%
%Inh (SRPK3): 0%
%Inh (STK16): 19%
%Inh (STK33): 0%
%Inh (STK35): 0%
%Inh (STK36): 0%
%Inh (STK39): 1%
%Inh (SYK): 22%
%Inh (SgK110): 0%
%Inh (TAK1): 0%
%Inh (TAOK1): 0%
%Inh (TAOK2): 0%
%Inh (TAOK3): 0%
%Inh (TBK1): 0%
%Inh (TEC): 0%
%Inh (TESK1): 12%
%Inh (TGFBR1; 1 µM): 79%
%Inh (TGFBR2): 85%

CSc1ccc(NC2=C(c3ccccc3Cl)C(=O)NC2=O)cc1 [SB-342411]
%Inh (SRMS): 0%
%Inh (SRPK1): 7%
%Inh (SRPK2): 0%
%Inh (SRPK3): 5%
%Inh (STK16): 14%
%Inh (STK33): 0%
%Inh (STK35): 5%
%Inh (STK36): 48%
%Inh (STK39): 19%
%Inh (SYK): 23%
%Inh (SgK110): 0%
%Inh (TAK1): 7%
%Inh (TAOK1): 0%
%Inh (TAOK2): 1%
%Inh (TAOK3): 0%
%Inh (TBK1): 27%
%Inh (TEC): 10%
%Inh (TESK1): 6%
%Inh (TGFBR1; [1]): 0%
%Inh (TGFBR2): 0%

CC(C)(C)c1ccc(-n2cnc3c(N)ncnc32)cc1 [SKF-97263]
%Inh (SRMS): 14%
%Inh (SRPK1): 29%
%Inh (SRPK2): 0%
%Inh (SRPK3): 31%
%Inh (STK16): 0%
%Inh (STK33): 0%
%Inh (STK35): 11%
%Inh (STK36): 11%
%Inh (STK39): 0%
%Inh (SYK): 0%
%Inh (SgK110): 0%
%Inh (TAK1): 10%
%Inh (TAOK1): 6%
%Inh (TAOK2): 0%
%Inh (TAOK3): 8%
%Inh (TBK1): 15%
%Inh (TEC): 12%
%Inh (TESK1): 0%
%Inh (TGFBR1; [1]): 0%
%Inh (TGFBR2): 6%

Fc1ccc(-c2ncn(CCCNCc3ccccc3)c2-c2ccncc2)cc1
%Inh (SRMS): 0%
%Inh (SRPK1): 31%
%Inh (SRPK2): 4%
%Inh (SRPK3): 23%
%Inh (STK16): 0%
%Inh (STK33): 0%
%Inh (STK35): 0%
%Inh (STK36): 20%
%Inh (STK39): 0%
%Inh (SYK): 23%
%Inh (SgK110): 12%
%Inh (TAK1): 29%
%Inh (TAOK1): 5%
%Inh (TAOK2): 0%
%Inh (TAOK3): 0%
%Inh (TBK1): 25%
%Inh (TEC): 8%
%Inh (TESK1): 6%
%Inh (TGFBR1; [1]): 0%
%Inh (TGFBR2): 10%

O=C(NCCCN1CCCC1=O)c1cnc(NCc2cc(Cl)ccc2Cl)nc1NC1CCNCC1
%Inh (SRMS): 0%
%Inh (SRPK1): 21%
%Inh (SRPK2): 0%
%Inh (SRPK3): 4%
%Inh (STK16): 0%
%Inh (STK33): 0%
%Inh (STK35): 0%
%Inh (STK36): 0%
%Inh (STK39): 0%
%Inh (SYK): 8%
%Inh (SgK110): 5%
%Inh (TAK1): 27%
%Inh (TAOK1): 0%
%Inh (TAOK2): 0%
%Inh (TAOK3): 0%
%Inh (TBK1): 12%
%Inh (TEC): 0%
%Inh (TESK1): 2%
%Inh (TGFBR1; [1]): 0%
%Inh (TGFBR2): 6%

Cc1ccc(C)c(NC(=O)NCCNc2ccnc(Nc3ccc(F)cc3)n2)c1 [GSK1379878]
%Inh (SRMS): 0%
%Inh (SRPK1): 0%
%Inh (SRPK2): 0%
%Inh (SRPK3): 0%
%Inh (STK16): 100%
%Inh (STK33): 0%
%Inh (STK35): 0%
%Inh (STK36): 0%
%Inh (STK39): 0%
%Inh (SYK): 17%
%Inh (SgK110): 0%
%Inh (TAK1): 0%
%Inh (TAOK1): 0%
%Inh (TAOK2): 0%
%Inh (TAOK3): 0%
%Inh (TBK1): 7%
%Inh (TEC): 0%
%Inh (TESK1): 32%
%Inh (TGFBR1; [1]): 0%
%Inh (TGFBR2): 0%

Nc1nccc2scc(-c3ccc4c(c3)CCN4C(=O)Cc3cc(F)ccc3F)c12 [GSK2587663]
%Inh (SRMS): 0%
%Inh (SRPK1): 8%
%Inh (SRPK2): 0%
%Inh (SRPK3): 0%
%Inh (STK16): 11%
%Inh (STK33): 0%
%Inh (STK35): 0%
%Inh (STK36): 0%
%Inh (STK39): 6%
%Inh (SYK): 22%
%Inh (SgK110): 0%
%Inh (TAK1): 0%
%Inh (TAOK1): 0%
%Inh (TAOK2): 0%
%Inh (TAOK3): 0%
%Inh (TBK1): 6%
%Inh (TEC): 0%
%Inh (TESK1): 18%
%Inh (TGFBR1; [1]): 19%
%Inh (TGFBR2): 0%

FC(F)(F)c1ccc(-c2nn3ncccc3c2-c2ccnc(Nc3cccc(C(F)(F)F)c3)n2)cc1 [GW828205]
%Inh (SRMS): 30%
%Inh (SRPK1): 0%
%Inh (SRPK2): 36%
%Inh (SRPK3): 8%
%Inh (STK16): 14%
%Inh (STK33): 5%
%Inh (STK35): 0%
%Inh (STK36): 0%
%Inh (STK39): 0%
%Inh (SYK): 20%
%Inh (SgK110): 23%
%Inh (TAK1): 0%
%Inh (TAOK1): 0%
%Inh (TAOK2): 32%
%Inh (TAOK3): 0%
%Inh (TBK1): 51%
%Inh (TEC): 7%
%Inh (TESK1): 3%
%Inh (TGFBR1; [1]): 0%
%Inh (TGFBR2): 0%
